Measurements from PubChem BioAssay (Tox21).
Several values for one entry are separate records, joined by “and”; a condition that tells them apart may be missing. Equal values may be shown once. Results filed as inconclusive are left out. Where a structure was tested more than once in an assay, its records may differ in their call. Activity calls are given as the source filed them. Unless noted, calls come from the whole dose curve; as a rule, active = well fitted curve in the direction sought with a large enough effect in the repeat runs; inconclusive = weak or mixed curves; inactive = no such curve, though single readings can be large; an effect the other way counts as inactive or inconclusive.

Columns and labels:
[1] = target: Thyrotropin receptor (Homo sapiens) (UniProt P16473); assay: qHTS assay to identify small molecule antagonists of the thyroid stimulating hormone receptor (TSHR) signaling pathway (AID 1259385; calls by dose curve; note: nearly all actives have a fitted effect of over 20% in size; note: potency is the fitted concentration of half-maximal effect)
Thyrotropin receptor (Homo sapiens), sequence (P16473 whole entry, looked up): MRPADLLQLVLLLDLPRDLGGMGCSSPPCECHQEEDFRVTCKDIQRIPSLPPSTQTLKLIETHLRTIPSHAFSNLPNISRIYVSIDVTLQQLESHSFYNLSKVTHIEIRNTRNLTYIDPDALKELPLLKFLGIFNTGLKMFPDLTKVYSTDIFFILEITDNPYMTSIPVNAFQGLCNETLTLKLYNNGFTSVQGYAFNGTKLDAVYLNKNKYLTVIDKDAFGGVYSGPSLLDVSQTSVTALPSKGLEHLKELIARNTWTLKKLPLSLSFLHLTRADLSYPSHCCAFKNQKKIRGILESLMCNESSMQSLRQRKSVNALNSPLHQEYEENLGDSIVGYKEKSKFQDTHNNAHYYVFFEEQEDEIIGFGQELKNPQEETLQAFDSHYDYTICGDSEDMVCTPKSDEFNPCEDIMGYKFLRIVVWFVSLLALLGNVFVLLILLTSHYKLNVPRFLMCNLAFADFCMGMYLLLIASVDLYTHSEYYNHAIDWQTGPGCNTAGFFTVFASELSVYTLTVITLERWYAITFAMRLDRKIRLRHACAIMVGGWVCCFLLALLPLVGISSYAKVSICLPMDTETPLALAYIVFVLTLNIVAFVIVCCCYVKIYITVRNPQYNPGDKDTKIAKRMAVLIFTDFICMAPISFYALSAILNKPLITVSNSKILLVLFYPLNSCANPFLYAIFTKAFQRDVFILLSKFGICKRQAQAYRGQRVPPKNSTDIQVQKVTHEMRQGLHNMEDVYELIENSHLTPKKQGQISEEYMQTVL
How it was run: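 TSHR-HEK293 cells were plated and held 18 h at 37C/5% CO2, then given compound plus Ro20-1724 and stimulated with TSH at 1.5 ng/mL final. After 30 min at room temperature, cAMP was detected with cAMP-d2/anti-cAMP-cryptate (1 h) by fluorescence.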

[2] = qHTS assay to identify small molecule agonists of the estrogen receptor alpha (ER-alpha) signaling pathway in the presence of an antagonist - cell viability counter screen (AID 1259386);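 note: cells exposed to compounds for 22 h at 37 °C before the viability read; nearly all actives have a fitted effect of over 30% in size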; note: potency is the fitted concentration of half-maximal effect; for activity change, negative = cytotoxicity: series mostly up to about 92 µM
How it was run: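 Viability counter screen using VM7Luc4E2 (full-length ER-alpha, four ERE-luciferase). The cells were treated with compounds alongside ICI-182,780 10.0nM for 22hr, and live-cell protease fluorescence was quantified with CellTiter-Fluor.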

[3] = target: Progesterone receptor (Homo sapiens) (UniProt P06401); assay: qHTS assay to identify small molecule agonists of the progesterone receptor (PR) signaling pathway (AID 1346784; calls by dose curve; note: nearly all actives have a fitted effect of over 30% in size)
Progesterone receptor (Homo sapiens), sequence (P06401 whole entry, looked up): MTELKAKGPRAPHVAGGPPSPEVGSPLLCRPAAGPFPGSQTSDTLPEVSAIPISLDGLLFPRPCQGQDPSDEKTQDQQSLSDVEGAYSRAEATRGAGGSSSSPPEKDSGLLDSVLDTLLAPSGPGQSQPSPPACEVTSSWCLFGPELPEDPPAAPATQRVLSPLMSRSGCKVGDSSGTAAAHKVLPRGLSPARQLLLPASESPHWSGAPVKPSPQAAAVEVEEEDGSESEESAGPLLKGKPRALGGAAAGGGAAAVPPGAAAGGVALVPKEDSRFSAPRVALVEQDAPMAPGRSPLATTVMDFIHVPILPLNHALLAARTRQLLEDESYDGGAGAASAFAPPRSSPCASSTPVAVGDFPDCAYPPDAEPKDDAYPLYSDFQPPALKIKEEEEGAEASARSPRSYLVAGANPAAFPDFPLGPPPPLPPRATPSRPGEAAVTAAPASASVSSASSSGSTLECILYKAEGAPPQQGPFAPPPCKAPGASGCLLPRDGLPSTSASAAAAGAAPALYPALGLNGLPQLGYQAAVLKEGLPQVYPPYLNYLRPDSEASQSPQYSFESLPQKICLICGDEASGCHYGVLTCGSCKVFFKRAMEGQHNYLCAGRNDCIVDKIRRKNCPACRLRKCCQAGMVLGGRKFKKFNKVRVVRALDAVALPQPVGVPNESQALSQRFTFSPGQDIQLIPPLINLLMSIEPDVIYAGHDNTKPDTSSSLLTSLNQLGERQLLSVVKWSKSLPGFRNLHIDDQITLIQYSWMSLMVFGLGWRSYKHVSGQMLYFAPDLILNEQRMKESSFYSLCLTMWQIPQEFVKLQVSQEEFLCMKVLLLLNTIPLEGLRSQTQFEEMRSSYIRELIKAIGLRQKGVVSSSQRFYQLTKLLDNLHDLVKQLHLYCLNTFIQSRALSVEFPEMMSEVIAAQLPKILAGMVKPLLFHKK
How it was run: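 Compounds were tested for PR agonism in HEK 293T cells bearing a beta-lactamase gene under UAS control. Treatment lasted 16 hr at 37C; signal came from fluorescence of a FRET substrate.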

[4] = qHTS assay to identify small molecule agonists of the progesterone receptor (PR) signaling pathway - cell viability counter screen (AID 1346799; calls by dose curve; note: nearly all actives have a fitted effect of over 45% in size; note: potency is the fitted concentration of half-maximal effect)
How it was run: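 Here, 3,000 PR-UAS-bla HEK293T cells per well were treated with compounds for 16 hr after a 6 hr preincubation at 37C and 5% CO2; cell viability is the CellTiter-Glo luminescence signal.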

[5] = qHTS assay to identify small molecule antagonists of the TGF-beta/Smad signaling pathway - cell viability counter screen (AID 1346824); note: nearly all actives have a fitted effect of over 50% in size; note: potency is the fitted concentration of half-maximal effect
How it was run: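 SBE-bla HEK 293T cells were plated overnight at 37 C, then given compounds in DMSO plus TGF-beta1 (added as 0.25 ng/mL solution) for 5 hr. After the bla read, CellTiter-Glo was added to the same wells and luminescence read after 30 min at room temperature.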

[6] = qHTS assay to identify small molecule agonists of the TGF-beta/Smad signaling pathway - cell viability counter screen (AID 1346829); note: nearly all actives have a fitted effect of over 45% in size; note: potency is the fitted concentration of half-maximal effect; for activity change, negative = cytotoxicity: top concentration of the series differs between compounds
How it was run: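 Cytotoxicity counter screen: CellTiter-Glo luminescence (30 min, room temperature) measured in the SBE-bla HEK 293T reporter wells after 5 hr compound treatment at 37 C and the 2 hr substrate step.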

[7] = qHTS assay to identify small molecule agonists of the TGF-beta/Smad signaling pathway (AID 1346859; active = well fitted activation curve with a large enough effect in the signal ratio in the repeat runs, not every such curve was filed as active; the % refers to the signal ratio; note: series mostly up to about 77 µM)
How it was run: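 Each well held 4,000 SBE-bla HEK 293T cells incubated overnight before compound addition; 5 hr later the cleavable FRET substrate went on for 2 hr at room temperature, and fluorescence was read at two emissions.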

[8] = target: Thyrotropin-releasing hormone receptor (Homo sapiens) (UniProt P34981); assay: qHTS assay to identify small molecule antagonists of the thyrotropin-releasing hormone receptor (TRHR) signaling pathway (AID 1346877; active = well fitted inhibition curve with a large enough effect in the repeat runs, not every such curve was filed as active; note: series mostly up to about 51 µM)
Thyrotropin-releasing hormone receptor (Homo sapiens), sequence (P34981 whole entry, looked up): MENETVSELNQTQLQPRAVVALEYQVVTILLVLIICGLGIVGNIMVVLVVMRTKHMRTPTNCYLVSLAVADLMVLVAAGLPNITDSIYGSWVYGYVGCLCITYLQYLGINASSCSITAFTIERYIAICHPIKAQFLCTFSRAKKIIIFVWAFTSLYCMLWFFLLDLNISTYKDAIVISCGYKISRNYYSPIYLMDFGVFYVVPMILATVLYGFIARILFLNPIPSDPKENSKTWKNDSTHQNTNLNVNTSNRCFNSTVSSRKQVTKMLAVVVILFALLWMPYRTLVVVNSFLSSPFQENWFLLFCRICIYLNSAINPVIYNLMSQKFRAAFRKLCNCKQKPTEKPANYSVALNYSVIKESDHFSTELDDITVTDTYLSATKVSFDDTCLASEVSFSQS
How it was run: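 Following an 18 h incubation at 37 °C and a 2 h calcium dye load, TRHR-HEK293 cells were exposed to compound (5 min, room temperature) and challenged with TRH, 1 nM final.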

[9] = qHTS assay to identify small molecule antagonists of the progesterone receptor (PR) signaling pathway - cell viability counter screen (AID 1346798); note: series mostly up to about 92 µM; nearly all actives have a fitted effect of over 50% in size
How it was run: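 Following a 4 hr attachment, PR-UAS-bla HEK293T cells in charcoal-stripped FBS medium were exposed to compounds with R5020 for 16 hr; CellTiter-Glo was added and luminescence read after 30 min at room temperature.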

[10] = target: Progesterone receptor (Homo sapiens) (UniProt P06401); assay: qHTS assay to identify small molecule antagonists of the progesterone receptor (PR) signaling pathway (AID 1346795; active = well fitted inhibition curve with a large enough effect in the signal ratio in the repeat runs, not every such curve was filed as active; the % refers to the signal ratio; note: potency is the fitted concentration of half-maximal effect)
How it was run: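 In HEK293T cells bearing the PR-UAS-bla reporter, compound effects on promegestone-driven (1 nM) beta-lactamase expression are assessed after 16 hr using a fluorescent FRET substrate incubated 2 hr at room temperature.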
% is set by controls: 0 for no effect and ±100 for the full control effect.

CCCN(CCCl)c1c([N+](=O)[O-])cc(C(F)(F)F)cc1[N+](=O)[O-]
inactive: Potency [1] | Potency [2] | Potency [3] | Potency [4] | Potency [5] | Potency [6] | outcome [7] | Potency [8]

Cc1ccccc1C(=O)Nc1cccc(OC(C)C)c1
inactive: Potency [1] | Potency [2] | Potency [3] | Potency [5] | Potency [6] | outcome [7] | Potency [8]

CCOP(=S)(OCC)Oc1cc(Cl)c(Br)cc1Cl
inactive: Potency [1] | Potency [2] | Potency [3] | Potency [9] | Potency [4] | Potency [6] | outcome [7]

CCOP(=O)(OCC)Oc1ccc([N+](=O)[O-])cc1
inactive: Potency [1] | Potency [2] | Potency [9] | Potency [4] | Potency [5] | Potency [6] | outcome [7]
active: Potency [10] 17.4 µM and 17.2 µM

CCOP(=S)(OCC)Oc1nc(Cl)c(Cl)cc1Cl
61.3 µM (active) and inactive: Potency [4]
inactive: Potency [2] | Potency [3] | Potency [5] | Potency [6] | outcome [7] | Potency [8]
active: Potency [1] 27.4 µM and 54.5 µM

O=C(NC(=O)c1c(F)cccc1F)Nc1cc(Cl)c(Oc2ncc(C(F)(F)F)cc2Cl)c(Cl)c1
inactive: Potency [1] | Potency [2] | Potency [3] | Potency [9] | Potency [4] | Potency [5] | Potency [6] | Potency [8]

CC(C)(C)c1cc([N+](=O)[O-])cc([N+](=O)[O-])c1O
inactive: Potency [1] | Potency [3] | Potency [6] | Potency [8]
active: Potency [2] 19.3 µM

O=C1c2ccccc2C(=O)C1C(=O)C(c1ccccc1)c1ccccc1
inactive: Potency [1] | Potency [2] | Potency [3] | Potency [4] | Potency [5] | Potency [6] | outcome [7] | Potency [8]

COC(=O)C(C)N(C(=O)Cc1ccccc1)c1c(C)cccc1C (stereo unspecified)
inactive: Potency [1] | Potency [2] | Potency [3] | Potency [9] | Potency [5] | Potency [6] | Potency [8]

c1cc2ccc3cccc4ccc(c1)c2c34
inactive: Potency [1] | Potency [2] | Potency [3] | Potency [6] | outcome [7] | Potency [8]
active: Potency [4] 28.6 µM

CO[C@@H]1[C@H](OC(=O)NC(=O)CCl)CC[C@]2(CO2)[C@H]1[C@@]1(C)O[C@@H]1CC=C(C)C
inactive: activity change, negative = inhibition [1] 0.358% [at 19 µM] | activity change, negative = cytotoxicity [2] -1.81% [at 19 µM] | activity change, negative = inhibition [10] 6.82% [at 18.9 µM] | activity change, negative = cytotoxicity [9] -12.2% [at 18.9 µM] | activity change, negative = cytotoxicity [4] -29% [at 19 µM] | viability change, negative = cytotoxic [5] 3.4% [at 15.8 µM] | activity change, negative = cytotoxicity [6] 8.28% [at 15.8 µM] | activity, negative = inhibition [8] 4.68% [at 10.5 µM]

C=CC(C)=O
inactive: Potency [1] | Potency [2] | Potency [3] | Potency [9] | Potency [4] | Potency [5] | Potency [6] | outcome [7] | Potency [8]

CC(C)N(C(=O)COc1nnc(C(F)(F)F)s1)c1ccc(F)cc1
inactive: Potency [1] | Potency [2] | Potency [3] | Potency [9] | Potency [5] | Potency [6] | outcome [7]

CCCC(=O)Cl
inactive: Potency [1] | Potency [2] | Potency [3] | Potency [4] | Potency [5] | Potency [6] | outcome [7] | Potency [8]

CCOC(=O)CBr
inactive: Potency [1] | Potency [2] | Potency [3] | Potency [9] | Potency [4] | Potency [5] | Potency [6] | Potency [8]

OCCCBr
inactive: Potency [1] | Potency [2] | Potency [3] | Potency [5] | Potency [6] | outcome [7] | Potency [8]

CO/N=C(/C(=O)OC)c1ccccc1COc1ccccc1C
inactive: Potency [1] | Potency [2] | Potency [3] | Potency [9] | Potency [5] | Potency [8]

Clc1ccc(C(OCCN2CCCCC2)c2ccccc2)cc1 (stereo unspecified)
inactive: Potency [1] | Potency [2] | Potency [3] | Potency [9] | Potency [4] | Potency [5] | Potency [6] | Potency [8]

O=[Se]=O
inactive: Potency [1] | Potency [3] | Potency [9] | Potency [4] | Potency [8]
active: Potency [2] 21.5 µM | Potency [5] 9.7 µM | Potency [6] 4.86 µM

COC1=CC(=O)O[C@@H](CCc2ccccc2)C1
inactive: Potency [1] | Potency [2] | Potency [3] | Potency [9] | Potency [4] | Potency [5] | Potency [6] | Potency [8]

O=S(=O)(O)C(F)(F)C(F)(F)C(F)(F)C(F)(F)F
inactive: Potency [1] | Potency [2] | Potency [3] | Potency [9] | Potency [5] | Potency [6] | outcome [7]

CC(=O)CCC(C)=O
inactive: Potency [2] | Potency [3] | Potency [10] | Potency [9] | Potency [4] | Potency [5] | Potency [6] | outcome [7] | Potency [8]

O=C(C(Cl)(Cl)Cl)C(Cl)(Cl)Cl
inactive: Potency [2] | Potency [3] | Potency [10] | Potency [9] | Potency [4] | Potency [5] | Potency [6] | Potency [8]

CS/C(C)=N/OC(=O)N(C)SN(C)C(=O)O/N=C(\C)SC
inactive: Potency [2] | Potency [3] | Potency [10] | Potency [9] | Potency [4] | Potency [5] | Potency [6] | outcome [7]

CCCCN(N=O)C(=N)N[N+](=O)[O-]
inactive: Potency [2] | Potency [3] | Potency [10] | Potency [9] | Potency [4] | Potency [5] | Potency [6] | outcome [7] | Potency [8]
